Source: PubChem BioAssay (National Center for Advancing Translational Sciences (NCATS))
Shiga inhibitor = A qHTS for Small Molecule Inhibitors of Shiga Toxin | inhibition, % at 38.7 µM | Vero cells, Shiga toxin protein synthesis inhibition reporter | hit rate 9.2% among 290,000; in the data active = inhibition mostly above about 28%, no sharp cut-off; inactive = mostly below about 43%; note: 0% is about no effect
AmpC inh no detg = qHTS Inhibitors of AmpC Beta-Lactamase (assay without detergent); AmpC nitrocefin hydrolysis, absorbance 480 nm, 0.0001% Triton; Potency, µM (highest dose often 57.1 µM), for inactives: at the top dose activity change, negative = inhibition, actives largely listed as inhibitors; hit rate 0.52% among 330,000; AID 485341, 2010;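 note: potency is the fitted concentration of half-maximal effect; plate controls were no compound for no effect and no enzyme for full effect; nearly all actives have a fitted effect of over 20% in size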
Target sequence (P00811 whole entry, looked up): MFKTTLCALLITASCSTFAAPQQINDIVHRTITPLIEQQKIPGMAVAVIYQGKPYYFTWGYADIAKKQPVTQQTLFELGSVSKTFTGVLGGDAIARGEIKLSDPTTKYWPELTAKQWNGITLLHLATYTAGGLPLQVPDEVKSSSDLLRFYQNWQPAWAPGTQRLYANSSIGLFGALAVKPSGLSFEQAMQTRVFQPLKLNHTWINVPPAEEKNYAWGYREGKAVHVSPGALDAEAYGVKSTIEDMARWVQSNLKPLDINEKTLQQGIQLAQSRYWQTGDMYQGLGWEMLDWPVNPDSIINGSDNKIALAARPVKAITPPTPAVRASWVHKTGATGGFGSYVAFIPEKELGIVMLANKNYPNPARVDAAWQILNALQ
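AmpC (5.3 nM in the dispensed reagent) in 20 mM phosphate pH 7.0 with 0.01% (detergent screen) or 0.0001% Triton X-100 was preincubated with compounds for 15 min at room temperature. Nitrocefin was then added from an 800 uM solution, and hydrolysis was followed at 480 nm.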
AmpC detergent = qHTS Inhibitors of AmpC Beta-Lactamase (assay with detergent); P00811; hit rate 0.041% among 370,000; AID 485294, 2010; Potency, µM (doses to about 114 µM), inactives show at the highest dose activity change, negative = inhibition, usual class: inhibitors; AmpC hydrolysis of nitrocefin, absorbance 480 nm, 0.01% Triton;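 note: potency is the fitted concentration of half-maximal effect; 0% = no-compound wells and -100% = no-enzyme wells; nearly all actives have a fitted effect of over 25% in size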
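20 mM phosphate pH 7.0 + 0.01% (detergent screen) or 0.0001% Triton X-100; 5.3 nM AmpC reagent; cpd preinc 15 min RT; nitrocefin (800 uM stock) to start; A480 q20 s × 4 min; Activity was normalised to no-enzyme and no-compound control wells.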
NS1 function inh = qHTS Assay for Inhibitors of Influenza NS1 Protein Function | Potency, µM (doses to about 46.1 µM), for the others: at the top dose activity, positive = more growth | hit rate 0.4% among 270,000; calls by dose curve; note: potency is the fitted concentration of half-maximal effect; actives are rising curves; nearly all actives have a fitted effect of over 50% in size
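Growth recovery, yeast-based: influenza A NS1 expressed in S. cerevisiae causes slow growth, and suppressors are detected by OD600. The parent strain without NS1 is used as positive control.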
Cycloheximide cs = Cycloheximide Counterscreen for Small Molecule Inhibitors of Shiga Toxin; hit rate 12% among 300,000; max response, %; cell reporter, cycloheximide protein synthesis inhibition counterscreen; in the data active = max response mostly above about 13%, no sharp cut-off; inactive = mostly below about 14%; note: read at 38.3 µM for the half of the compounds with a filed dose; 0% is about no effect
Active calls of the source: *; ? = inconclusive; / = no result given; [ ] = dose if it differs, or a comment. Only a selection was taken, and hits are over-represented in it overall. Unless noted, calls come from the whole dose curve; as a rule, active = well fitted curve in the direction sought with a large enough effect; inconclusive = small, poorly fitted or top-dose-only effect, or another doubt; inactive = no such curve, though single readings can be large; an effect the other way counts as inactive or inconclusive.

SMILES	Shiga inhibitor	AmpC inh no detg	AmpC detergent	NS1 function inh	Cycloheximide cs
CN(C(=O)NC(=O)C1=C(N2CCOCC2)/C(=C/c2ccccc2)CC1)S(C)(=O)=O	53*	-17%	-1%	-30%	29*
Cc1[nH]c2ccccc2c1C(=O)C(=O)Nc1ccc2c(c1)OCCO2	96*	-19%	1%	-10%	34*
O=C(CCSc1ccc(Cl)cc1)N1CCN(c2ccc(O)cc2)CC1	59*	-42%	3%	-40%	27*
COc1ccc(Cc2nc3ccc(C(=O)NCCc4ccc(OC)c(OC)c4)cc3o2)cc1	/	/	0%	/	/
CC(=O)Nc1ccc(S(=O)(=O)N2CCN(C(=O)c3ncoc3-c3ccc(F)cc3)CC2)cc1	-14	20%	-10%	-2%	-4
O=C(Nc1ccc(Br)cc1F)c1cccnc1	86*	-20%	-9%	-17%	15
CNC(=S)Nc1ccc(OCc2ccccc2)cc1	48*	-23%[2.29 µM]	-7%	-2%	44*
COc1ccc(C2=NOC(C(=O)NCc3cccs3)C2)cc1OC (stereo not drawn)	-10	-7%	-6%	-4%	-1
CCOC(=O)c1cccc(Nc2ccc3cc(S(=O)(=O)N4CCCCC4)ccc3n2)c1	/	/	2%	/	/
O=C(NCCc1ccc2c(c1)OCCO2)c1ccc(F)cc1	55	-23%	-13%	-16%	34*
CCCCN1CCc2c([nH]c3ccccc23)C1=O	95*	-22%	?	-16%	35*
CC(C)C(NC(=O)c1ccc2c(c1)OCCO2)c1nc2ccccc2[nH]1 (stereo not drawn)	21	-24%	-11%	-11%	-10
CCc1ccc(C(=O)COC(=O)[C@@H](NC(N)=O)[C@@H](C)CC)cc1	77*	-7%[2.29 µM]	-1%	7%	22*
Cc1ccc(CSc2nc(N)cc(N)n2)cc1	/	-19%	?	-27%	25*
O=c1c(Cl)c(N2CCN(c3ccc(F)cc3)CC2)cnn1-c1nc2ccccc2s1	75*	-9%	-5%	0%	39*
CC(C)(CC(=O)O)CC(=O)N1CCN(c2nc3ccc(Cl)cc3s2)CC1	-5	-8%	-2%	1%	-1
COc1ccc(-n2cnc3ccccc3c2=O)c([N+](=O)[O-])c1	-6	-10%	?	4%	2
O=C(NC1(C(F)(F)F)N=C(c2ccccc2)NC1=O)c1ccccc1 (stereo not drawn)	-5	-19%	?	-4%	-1
Cc1ccccc1NC(=S)NCCc1ccccc1	16	-13%	1%	/	15*
NC(=O)CC1(CC(=O)O)CCCCC1	8	-31%	71µM*	6%	1
O=C(NC(=C(Cl)Cl)S(=O)(=O)c1ccc(Cl)cc1)c1ccccc1	90*	-24%	-9%	-5%	57*
CC(C)N=C(NS(=O)(=O)c1ccc(Br)cc1)c1ccc(Cl)cc1	-2	-12%	-8%	0%	-4
O=C1NC(=O)/C(=C/c2cc3c(cc2Br)OCO3)S1	-3	-36%	-9%	-92%	8
CC(=O)/C=C\c1ccccc1OC(=O)c1cc2ccccc2oc1=O	2	-22%	3%	-12%	11*
CCc1ccc(O)c(C(=O)c2cnc3cc(-c4ccc(C)cc4)nn3c2)c1	/	/	1%	/	/
SMILES	Shiga inhibitor	AmpC inh no detg	AmpC detergent	NS1 function inh	Cycloheximide cs
O=C(CCCn1c(=O)[nH]c2ccccc2c1=O)NCc1ccccc1Cl	/	/	-5%	/	/
CCN1CCN(Cc2c(O)ccc3oc(C)c(C(=O)Nc4ccc(OC)cc4)c23)CC1	/	/	19%	/	/
COc1cc(NC(=O)c2ccccc2)c(C)cc1NC(=O)CC(CC(=O)O)c1ccccc1 (stereo not drawn)	-6	-13%	-15%	-1%	-4
Cc1csc(NC(=O)CSc2nsc(SCC(=O)Nc3nc(C)cs3)c2C#N)n1	117*	-30%	-5%	14%	41*
CCOC(=O)C1CCN(C(=O)CCn2c(=O)c3cccn3c3cccnc32)CC1	7	3%	0%	4%	-8
Cc1cc(NC(=O)C(C)(C)Oc2ccc(Cl)cc2)cc(-c2nc3ncccc3o2)c1O	/	/	3%	/	/
CCOC(=O)C(=O)N=Nc1c(O)n(C)c2ccccc12	-8	-7%	-3%	8%	-3
